# Source: PubChem (National Center for Advancing Translational Sciences (NCATS))
# Rab9 promoter act: activates the Rab9 promoter | Huh7 Rab9 promoter-luciferase reporter, luminescence, 24 h | 2.8% of 320,000 active | Potency, µM (top dose mostly 9.22 µM), usual class: activators; note: nearly all actives have a fitted effect of over 60% in size
#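 Cells were plated at 1500 per well in reduced-serum medium with 10% FBS and left 2 h. Compound in DMSO was then added for 24 h at 37 °C. Reporter signal was read by luminescence after 10 min with luciferase detection reagent.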
# NPC1 promoter act: activators of NPC1 promoter; Huh7 NPC1 promoter luciferase reporter, 24 h; Potency, µM (series often up to 9.22 µM), most hits filed as activators; 2.4% of 320,000 active; note: nearly all actives have a fitted effect of over 60% in size
#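 Luciferase expression driven by the NPC1 promoter was measured in stably transfected Huh7 cells after a 24 h compound incubation, using a luciferase reagent and a luminescence read.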
# FLuc counter: firefly luciferase modulation, counter-screen for miR-21 project | P08659 | purified FLuc, Km substrates, luminescence inhibition | Potency, µM (doses to about 57.5 µM), usual class: inhibitors | 6.9% of 360,000 active | AID 588342; note: nearly all actives have a fitted effect of over 55% in size
# Target sequence (P08659 whole entry, looked up): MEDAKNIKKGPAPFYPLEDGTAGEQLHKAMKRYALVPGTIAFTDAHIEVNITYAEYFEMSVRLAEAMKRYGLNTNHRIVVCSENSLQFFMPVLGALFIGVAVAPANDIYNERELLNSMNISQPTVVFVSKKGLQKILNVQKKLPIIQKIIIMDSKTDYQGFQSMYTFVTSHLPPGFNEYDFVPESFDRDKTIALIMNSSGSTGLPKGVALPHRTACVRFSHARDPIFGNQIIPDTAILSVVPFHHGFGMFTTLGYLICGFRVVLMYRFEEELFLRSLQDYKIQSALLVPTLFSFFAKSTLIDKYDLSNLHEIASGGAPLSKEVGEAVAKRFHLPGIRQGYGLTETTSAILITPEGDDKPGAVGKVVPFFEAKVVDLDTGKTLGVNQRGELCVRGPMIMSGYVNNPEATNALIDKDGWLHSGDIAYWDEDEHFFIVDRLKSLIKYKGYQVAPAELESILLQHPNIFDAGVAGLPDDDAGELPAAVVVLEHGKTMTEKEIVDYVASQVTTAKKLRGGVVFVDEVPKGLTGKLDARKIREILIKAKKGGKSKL
#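 Purified P. pyralis luciferase, 10 nM final, with Km-level 10 uM D-luciferin and 10 uM ATP in 50 mM Tris acetate pH 7.5, 10 mM Mg acetate, 0.01% Tween-20, 0.05% BSA; 6-point qHTS titration about 60 µM downward; luminescence read.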
# ELG1 genotoxic: induces genotoxicity in HEK293T cells with luciferase-tagged ELG1 | HEK293T ELG1-luciferase reporter, luminescence, 16 h | Potency, µM (titrated, usually from 46 µM), actives largely listed as activators | 1.3% of 330,000 active | AID 504466; note: nearly all actives have a fitted effect of over 60% in size
#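 Luminescence read-out: rising ELG1-luciferase signal, reflecting elevated ELG1 protein under genetic stress, flags genotoxic compounds. Cells were treated for 16 hr at 37 °C before ONE-Glo detection.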
# SMN2 splice enh: enhancers of SMN2 splice variant expression | HEK293 SMN2-luciferase splicing reporter, luminescence, 30-36 h | Potency, µM (doses to about 46.1 µM), most hits filed as activators | 2.8% of 210,000 active | AID 1458; note: nearly all actives have a fitted effect of over 55% in size
#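 qHTS luciferase splicing reporter: luminescence rises when SMN2 exon 7 is included in transfected HEK293 cells. Compound exposure lasted 30-36 h at 37C, with 4.5 mM final sodium butyrate as control, followed by a ONE-Glo read.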
# Luc counter: Kinase-Glo luciferase inhibition (counter-screen). Q27757. Kinase-Glo luciferase, ATP luminescence, 8 min. Potency, µM (highest dose often 38.3 µM), usual class: inhibitors. 0.28% of 200,000 active. AID 1379; note: nearly all actives have a fitted effect of over 60% in size
#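 Recombinant Kinase-Glo luciferase, 10 uM ATP (linear range), luciferin; imidazole pH 7.2 / KCl / MgCl2 / Tween / BSA buffer; 8 min RT; luminescence.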
# Numbers stand for hits; - = inactive; ? = inconclusive; . = not tested or not shown; [ ] = another dose, or the depositor's remark. The list is not random: actives were taken first. Their share in the collection is about 7.3%. Calls come from the whole dose curve; as a rule, active = well fitted curve in the direction sought with a large enough effect; inconclusive = small, poorly fitted or top-dose-only effect, or another doubt; inactive = no such curve, though single readings can be large; an effect the other way counts as inactive or inconclusive.
SMILES,Rab9 promoter act,NPC1 promoter act,FLuc counter,ELG1 genotoxic,SMN2 splice enh,Luc counter
Cc1sc(NC(=S)NC(=O)c2cccs2)nc1-c1ccc(C(C)C)cc1,-,-,-,-,-,-
O=C(Nc1ccc(NC(=S)NC(=O)c2ccccc2F)cc1)c1cccs1,-,-,-,-,-,-
COc1ccc(NS(=O)(=O)c2cc(NC(=O)c3ccncc3)ccc2N2CCOCC2)cc1,-,-,-,-,7.9µM,-
COc1ccc(C(=O)Nc2cc(C(=O)O)cc(C(=O)O)c2)cc1Cl,-,-,-,-,-,-
CCC(=O)Nc1ccc(CC)cc1-c1nc2ccccc2n(CC(=O)Nc2cccc(OC)c2)c1=O,.,.,-,.,.,.
COc1ccccc1N1CCN(/N=C/c2ccccc2C(=O)O)CC1,-,-,19µM,-,.,.
COc1cccc(-c2nc3ccc([N+](=O)[O-])cc3o2)c1,2.2µM,?,1.5µM,?,16µM,?
CCCn1c(/N=C/c2c[nH]c3ccccc23)nc2ccccc21,-,-,2.7µM,-,-,-
CC(C)(C)c1ccc(OCc2ccc(C(=O)N/N=C/c3ccc([N+](=O)[O-])cc3)o2)cc1,?,1.6µM,?,-,-,-
CCn1c(C)nc2cc(C(=O)NNC(=S)Nc3ccc(Cl)cc3Cl)ccc21,-,-,?,-,-,-
CCOC(=O)Cc1csc(NC(=O)COc2ccc(C)cc2)n1,-,-,13µM,-,.,-
C=CCN1c2ccccc2[C@]23C[C@@H](C(=O)OC)N(S(=O)(=O)CCCC)C2=NC(C(=O)OC)=C(C(=O)OC)[C@H]13,.,.,.,.,-[9.22 µM],-[7.66 µM]
COc1ccc(-c2nc3ccccn3c2C=O)cc1,3.2µM,4µM,11µM,?,?,-
O=C(COC(=O)Cc1ccccc1F)Nc1ccc2c(c1)OCO2,-,-,?,-,-,-
COCCNC(=O)C(=O)Nc1ccc(Br)cc1,?,?,?,?,11µM,-
Cc1ccc(-n2c(C)cc(C=C(C#N)C#N)c2C)cc1,-,-,19µM,-,-,-
CC(C)(C)C(=O)Nc1nc(-c2ccccc2)ns1,0.63µM,0.5µM,5.4µM,-,1.6µM,-
Cc1ccc(NCc2nc3ccccc3n2C)c(C)c1,0.708µM,0.631µM,0.338µM,1.03µM,.,.
Cc1cccc(C(=O)Nc2sc(C)c(-c3ccccc3)c2C#N)c1,1.6µM,2.8µM,4.3µM,?,?,-
Cn1c(NC(=O)/C=C\c2ccccc2)cc(=O)n(C)c1=O,3.5µM,-,?,?,.,-
Cc1cccc(NC(=O)c2cc(S(=O)(=O)N3CCc4ccccc43)ccc2F)c1C,.,.,-,.,.,.
O=C(N/N=C/c1ccc2c(c1)OCO2)c1cccc2ccccc12,-,-,-,-,.,.
Cc1ccc(O)c(N=Cc2sc3ccccc3c2Cl)c1,-,-,1.5µM,-,-,-
Cc1cccc(NC(=O)c2ccoc2C)n1,-,-,?,?,18µM,?
COc1ccc(-c2nc3n(c2C)Cc2ccccc2-3)cc1,?,2.5µM,2.4µM,13µM,.,.
SMILES,Rab9 promoter act,NPC1 promoter act,FLuc counter,ELG1 genotoxic,SMN2 splice enh,Luc counter
COC(=O)c1ccc(NC(=O)c2ccc(OC(C)=O)c(OC)c2)cc1,?,?,11µM,?,?,-
Cn1cccc1C(=O)OCC(=O)NCCCc1ccccc1,.,.,.,-,.,.
COc1ccc(C2Nc3ccccc3C(=O)N2c2ccccc2)cc1Cn1cc([N+](=O)[O-])cn1 (configuration not stated),-,-,-,-,-,-
Cc1ccc(Cc2nc3ccccc3nc2SCC(=O)N2CCCc3ccccc32)cc1,.,.,-,.,.,.
Fc1ccc(-c2ccc(CNCc3ccccn3)o2)cc1,-,-,24µM,?,.,.
O=C(Nc1cccc(C(=O)O)c1)Nc1ccccc1Cl,0.1µM,0.501µM,0.213µM,-,12.6µM,-
Cc1ccc(S(=O)(=O)N2CCN(Cc3cc(Br)ccc3O)CC2)cc1,.,.,-,.,-,.
O=C(CN1c2ccc(Br)cc2-c2ccccc2S1(=O)=O)N1CCCCC1,.,.,-,.,.,.
Cc1ccc(Cl)cc1N1CCN(C(=O)c2ccc(C)c(-n3c(C)nc4cccnc43)c2)CC1,.,.,-,.,.,.
Cc1ccccc1NC(=O)c1cccc(C(F)(F)F)c1,-,-,-,-,-,-
CCCCCN=Cc1c(C)[nH]n(-c2nc3ccccc3s2)c1=O,?,?,4.78µM,2.91µM,-,?
CCCn1ccc2c(OCC(=O)Nc3ccccc3C(=O)OCC)cccc2c1=O,.,.,-,.,.,.
CN(C)c1ccc(N=Nc2ccccc2C(=O)OCC(=O)N2CCCC2)cc1,-,-,2.13µM,-,?,-
